Bioassay records: PubChem BioAssay, several laboratories
Platelet DG rel: modulates dense granule release in human platelets; 300,000 tested, 0.22% active; human platelet-rich plasma, SFLLRN dense granule ATP release, luminescence; inhibition, %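 (compounds screened at 7.5 µM in platelet-rich plasma)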;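 active means mean replicate score, as percent of positive control, at or above 50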
STAT3 inh: STAT3 signaling inhibition; 190,000 tested, 0.89% active; inhibition, % at 5.5 µM; U3A cells, IL-6 STAT3-luciferase reporter, luminescence; host cell line lacks STAT1;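 active means inhibition above the mean inhibition across all screened compounds plus 3 SD, cut at about 44% in these data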;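 further: 0% = DMSO only wells and 100% = 100 µM nifuroxazide control wells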
STAT1 blocker: STAT1 signaling inhibition; 200,000 tested, 0.35% active; inhibition, % at 5.5 µM; AID 920; NIH 3T3 STAT1-luciferase reporter, IFN-gamma, luminescence;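 active means inhibition above a set limit, the mean inhibition across all tested compounds plus 3 SD, cut at about 34% in these data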;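 further: 0% = IFN-gamma with DMSO and 100% = IFN-gamma with 300 µM nifuroxazide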
PPC-1+TRAIL kill: kills PPC-1 cancer cells in the presence of TRAIL; 220,000 tested, 0.41% active; AID 1443; PPC-1 cells + TRAIL, ATPLite viability luminescence; cell killing (% activity), % at 4 µM or 5 µM;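 active means cell killing above 50% in the first pass at 4 µM, then a duplicate retest at 5 µM averaging 50% or more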;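 further: plate controls were cells with TRAIL plus DMSO for no effect and medium-only wells lacking cells for full effect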
TRAIL sens C8: caspase-8 TRAIL sensitization | NB7+C8 cells + TRAIL, ATPlite viability luminescence | inhibition (viability loss, TRAIL sensitization), % at 10 µM | 360,000 tested, 1% active | AID 624354;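 active means compounds causing at least 50% loss of cell viability in the single-dose screen, relative to plate controls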
* = called active by the depositor; . = no result given. Rows were chosen to be rich in hits. Some 1.6% of all compounds tested hit in one or more screens of this group.

SMILES | Platelet DG rel | STAT3 inh | STAT1 blocker | PPC-1+TRAIL kill | TRAIL sens C8
C#CCSc1nnc(-c2sc(-c3ccccc3)nc2C)n1C | 3 | 10 | -8 | -4 | 80*
CCOC(=O)c1cc2c(=Cc3ccc(N(C)C)cc3)c3ccccc3n2[n+]1C | . | . | . | . | 53*
CC1CN(Cc2ccccc2)c2ccccc2NC1=S (centres undefined) | 10 | 7 | -1 | 52* | 1
CC1(C)CC(=O)C=C(c2ccc(-c3ccc4[nH]ccc4c3)cc2)C1=O | . | . | . | . | 70*
Cc1ccc(-c2nc(N/N=C/c3cccc([N+](=O)[O-])c3)c3ccccc3n2)cc1 | 16 | -5 | 5 | . | 64*
COc1ccccc1-c1cnc(C(O)c2ccc(Cl)cc2C)[nH]1 (centres undefined) | . | . | . | . | 10
CC(NC(=O)CCc1nc2cc(S(=O)(=O)N3CCOCC3)ccc2n1C)c1ccc(S(N)(=O)=O)cc1 (centres undefined) | 55* | . | . | . | 0
Cc1nc2cc(NC(=O)c3ccco3)ccc2n1C | 7 | . | . | . | 51*
Cc1ccc2nc(-c3cc(-c4ccccc4)no3)cn2c1 | 0 | . | . | 33 | 57*
COc1ccc2nc(NC(=O)Nc3ccccc3)sc2c1 | 0 | 24 | -116 | 33 | 59*
CC(=O)NC(c1ccc(F)c(F)c1)c1nc(-c2ccccc2)cs1 (centres undefined) | . | . | . | . | -9
COc1ccccc1NC(=O)COC(=O)C1CC2CCCC(C1)C2=O (centres undefined) | . | . | . | . | -15
C=C[C@@]1(C)CC(=O)[C@]2(O)[C@@]3(C)[C@@H](O)CCC(C)(C)[C@@H]3[C@H](O)[C@H](OC(C)=O)[C@@]2(C)O1 | 90* | . | . | . | -10
O=C(NCc1cc(Cl)cc(Cl)c1)c1csc(COCCO)n1 | . | . | . | . | -3
COC(=O)C1=C(N)Oc2cc(C)n(CCc3ccccc3)c(=O)c2C1c1cccnc1 (centres undefined) | 4 | 0 | 12 | -3 | 11
C#CCOCCOCCOCCNc1nc(N2CCN(C(=O)CCCCCCCCCCNC(=O)[C@H]([C@@H](C)CC)n3cc(CCCCCN)nn3)CC2)nc(N2CCN(C(=O)CCCCCCCCCCNC(=O)[C@@H]([C@H](C)O)n3cc(C)nn3)CC2)n1 | . | . | . | . | 92*
C#CCOCCOCCOCCNc1nc(N2CCN(C(=O)CCCCCCCCCCNC(=O)[C@H](CCCCN)n3cc(CCO)nn3)CC2)nc(N2CCN(C(=O)CCCCCCCCCCNC(=O)[C@@H]([C@H](C)O)n3cc(C)nn3)CC2)n1 | . | . | . | . | 6
COc1cccc(C(=O)Nc2ccc(C3CC3(Cl)Cl)cc2)c1 (centres undefined) | 35 | 16 | -60 | 21 | 49*
Cc1cc2c(=Cc3ccc(N(C)C)cc3)c3ccccc3n2[n+]1C | . | . | . | . | 31
CC(=O)c1ccc(NC(=O)CSc2nnc(Cn3cnc4ccccc43)o2)cc1 | 1 | 7 | 10 | 13 | -1
O=C(CSC(=S)N1CCCC1)c1ccccc1 | 5 | . | . | . | 16
COc1ccccc1/C=C/C(=O)Nc1ccc2c(c1)OCCO2 | 6 | 4 | -89 | 56* | 75*
COc1cc(SC)ccc1C(=O)Nc1cc(C)c(OCC(=O)N2CCOCC2)c(C)c1 | -3 | . | . | . | 21
COc1ccccc1CNC(=O)CN1C(=O)NC2(CCCC2)C1=O | . | . | . | . | -13
CC1(C(=O)NC2CCN(Cc3ccccc3)CC2)CCN1Cc1cc2ccccc2o1 (centres undefined) | . | . | . | . | 2
SMILES | Platelet DG rel | STAT3 inh | STAT1 blocker | PPC-1+TRAIL kill | TRAIL sens C8
COC(=O)c1ccc(CCc2cc(O)c(Br)cc2O)cc1 | . | . | . | . | 49*
CCCC(=O)N1CCC1(C)C(=O)Nc1ccc2nccnc2c1 (centres undefined) | . | . | . | . | -19
Cc1ccc(N=Nc2ccc3ccccc3c2O)cc1 | 2 | . | . | . | 75*
COc1ccc(C(=O)Nc2ccc3oc(-c4cccc(F)c4)nc3c2)cc1OC | -6 | . | . | 16 | 12
COc1ccc2oc(C(=O)N3CCc4ccccc43)c(C)c2c1 | 26 | . | . | . | 82*
COc1ccc2nc(NC(=O)c3ccccc3F)sc2c1 | 16 | . | . | . | 69*
O=C(Nc1ccccc1)c1cc(C2CCCN(C(=O)C3CC3)C2)on1 (centres undefined) | . | . | . | . | 51*
COc1cc2c(cc1OC)-c1cc(Nc3ccccc3C)nc(=O)n1CC2 | 93* | . | . | . | 1
Cn1c(N)c(C(=O)COC(=O)c2ccccc2C(=O)c2ccc(Cl)c([N+](=O)[O-])c2)c(=O)n(C)c1=O | . | . | . | . | 92*
O=C(Nc1ccc(N2CCOCC2)cc1)c1cnccn1 | 22 | . | . | . | 78*
CCS(=O)(=O)c1ccc2oc(Nc3ccccc3Cl)nc2c1 | 57* | . | . | . | 19
Cc1cc(N)n2ncc(-c3ccccc3)c2n1 | -1 | -16 | -55 | 17 | 8
COC(=O)c1cc(C)sc1NC(=O)C1CC(=O)NN1Cc1ccccc1 (centres undefined) | 5 | -6 | 1 | 9 | -1
O=C(NOCc1ccccc1)c1ccc(Cl)cc1Cl | . | . | . | . | 58*
Nc1ccc(CCNc2ncnc3c2ncn3[C@@H]2O[C@H](CO)[C@@H](O)[C@H]2O)cc1 | 15 | . | . | . | 14
Clc1cccc(CNc2ccn3nc(-c4cccc(Cl)c4)cc3n2)c1 | . | . | . | . | 1
C=C1C(=O)C23CCC4C(C)(C(=O)OC)CCCC4(C)C2CCC1(O)C3 (centres undefined) | . | . | . | . | 89*
Nc1[nH]c(C(=O)c2ccccc2)c(-c2ccc(C(F)(F)F)cc2)c1C(=O)NCc1ccc(Cl)cc1Cl | . | . | . | . | -16
O=C(/C=C/c1ccc(Cl)cc1Cl)N1CCc2ccccc21 | 11 | 9 | -45 | 38 | 61*
COc1ccc(C(C(=O)NC2CCCCC2)N(C(=O)CCl)c2cccc(Cl)c2)cc1 (centres undefined) | 13 | 5 | 4 | 59* | 96*
O=C1C(Cl)=C(NCc2cccnc2)C(=O)c2ccccc21 | 1 | . | . | . | 80*
COc1ccccc1-c1cc(C(=O)NC2CCN(C)CC2)c2ccc(Cl)c(C)c2n1 | 0 | . | . | . | 70*
O=C(O)c1cc(-c2ccc3ccccc3c2)nc2ccc(F)cc12 | -2 | . | . | . | 54*
O=C(CC[C@H]1O[C@@H](n2ccc(=O)[nH]c2=O)[C@H](O)[C@@H]1O)N[C@H](Cc1ccccc1)C(=O)NCC1CCCO1 (some centres undefined) | . | . | . | . | -27
COCCN1C(=O)CCC1(C)C(=O)NC1CCCCC1 (centres undefined) | . | . | . | . | -11
SMILES | Platelet DG rel | STAT3 inh | STAT1 blocker | PPC-1+TRAIL kill | TRAIL sens C8
O=C(CSc1nc2ccccc2c(=O)[nH]1)c1ccc(O)c(O)c1 | -5 | 8 | 4 | 1 | 4
C=Cc1ncc(OC)c2c1[nH]c1ccccc12 | -4 | . | . | . | 66*
Cc1cc(C)c(C#N)c(SCc2cn3ccccc3n2)n1 | -13 | 16 | -3 | 68* | 1
Cc1ccc(CNc2nc3ccccc3n2C)cc1 | 14 | . | . | . | 58*
CN(C)c1ccc(C=Cc2cnccn2)cc1 | . | . | . | . | 80*
O=C(NCc1ccco1)Nc1nnc([C@H]2C[C@H](O)[C@@H](CO)O2)s1 | . | . | . | . | -4
